Experimental data reported in ChEMBL document CHEMBL3988442, “University of Dundee, Small-Polar-MMV Screening Library” (2021).
Hit rate of the full screen: of about 48,000 compounds, about 13,000 (27%) showed an effect of 50% or more. Some of the results follow.

system: Wolbachia pipientis; assay: Anti-Wolbachia Cell-Based Screen; type: functional; parameters: scale not given: in the data most compounds retested in dose-response had high values; settings: 5 µM

Row | Structure (SMILES) | Percent Effect
1 | COCCS(=O)(=O)Cc1nnnn1-c1ccccc1 | 8.083%
2 | Cc1cc(F)c2c(c1)CCCN2Cc1nc2c(cnn2C)c(=O)[nH]1 | -12.02%
3 | CCN(CC)S(=O)(=O)c1cc(NC(=O)CCc2cscn2)ccc1C | -4.761%
4 | COCC(O)CNC(=O)c1cnc(-c2ccccc2)nc1O (stereo not drawn) | -15.86%
5 | Cc1nn(C)c2cnn(CC(=O)NCCc3ccccc3)c12 | -4.573%
6 | CCN(C1CCN(C(=O)c2cccc(Cl)c2)CC1)S(C)(=O)=O | 6.766%
7 | O=C(C1CCCC1)N1CCCC([C@@H]2C[C@H](C(F)F)n3ncnc3N2)C1 (stereo partly drawn) | 108.9%
8 | COc1c(C)cnc(CN2CCCCC2Cn2nc(C)nc2C)c1C (stereo not drawn) | 6.225%
9 | CC(C)C(=O)NC1CCCN(C(=O)c2cc3ccccc3cc2O)C1 (stereo not drawn) | 101.9%
10 | CCN1C(=O)CC[C@]12CC[C@@H](NC(=O)NCc1cccnc1)CC2.O=C(O)C(F)(F)F | 126.1%
11 | CCn1cc(CN2CCCN(C(=O)c3ccccc3OC)CC2)cn1 | 106.4%
12 | CCn1cnnc1CN(C)C(=O)c1cc(COc2cccc(F)c2)[nH]n1 | -21.78%
13 | COCC(=O)NCC[C@H]1CC(C)(C)Oc2ccccc21 | 119%
14 | O=C(CCn1cccn1)NCCOc1ncc(Cl)cc1Cl | 81.6%
15 | O=c1[nH]nc(CNc2ncc(Br)cn2)[nH]1 | 1.625%
16 | COc1cccc(-c2n[nH]cc2-c2nc(CC3CCN(C)CC3)no2)c1 | -18.5%
17 | Cc1csc(CCNc2ccc(C#N)cc2F)n1 | -5.881%
18 | NC(=O)NC(=O)CCN1CCC(C(=O)c2cc(F)ccc2F)CC1 | -46.12%
19 | CSc1ncccc1C(=O)N1C[C@H]2CC[C@@H]1CN(c1cnccn1)C2 | -13.27%
20 | CC(C)c1nc(/C=C/c2ccc(O)c(Cl)c2)ncc1C(=O)O | 6.301%
21 | COc1cccc(CN(C)Cc2ccccc2C#N)c1OC | -9.098%
22 | CO[C@H]1CCN(Cc2c(C)noc2C)[C@@H]2CN(Cc3ccncc3)C[C@H]12.O=C(O)C(F)(F)F.O=C(O)C(F)(F)F.O=C(O)C(F)(F)F | 106.3%

Row | Structure (SMILES) | Percent Effect
23 | CCN1CC(C(=O)NCc2ccccc2-n2cccn2)CC1=O (stereo not drawn) | 3.983%
24 | COc1ncccc1NC(=O)N(Cc1ccc(C)o1)C1CC1 | -9.414%
25 | CC(C)(C)NCC(=O)N1CCCC(n2ccnc2)C1 (stereo not drawn) | -1.533%
26 | Cc1cc(C)c2c(N3CCN(Cc4ncccc4C)CC3)ncnc2n1 | -39.06%
27 | CNC(=O)C(C)(C)N1CCC[C@H]1C(=O)NC1CC1 | 8.345%
28 | CCOc1ccc(CNC2CCCN(c3cccnn3)C2)cc1OC (stereo not drawn) | -5.556%
29 | CC(=O)N1CCC(C)(c2nc(C)no2)CC1 | 134.3%
30 | Cn1ccc(C(=O)Nc2nnc(-c3ccccn3)[nH]2)cc1=O | -6.589%
31 | COc1cc(CCO)c(OC)c2c1OCO2 | -4.361%
32 | O=C1CCCN1CC1CN(C(=O)C2CCOCC2)Cc2nccn2C1 (stereo not drawn) | -10.76%
33 | CCn1nnc2c1C(COC)CN(Cc1ccsc1)C2.O=C(O)C(F)(F)F (stereo not drawn) | -6.299%
34 | Cn1cc(CN2CCc3c(COCc4ccncc4)cncc3C2)cn1 | 11%
35 | Cc1ccc(CNCC2CCc3nnc(C(C)C)n3C2)s1 (stereo not drawn) | -11.01%
36 | CCN1CCOC(CNCc2csc(C)n2)C1 (stereo not drawn) | 88.2%
37 | Cn1cc(C(=O)N2CC[C@H](N3CCOCC3)[C@H](CCCO)C2)cn1 | -10.44%
38 | COCc1cc(O)nc(C2CCCN(Cc3ccc(OC)cc3)C2)n1 (stereo not drawn) | 126.6%
39 | O=C(c1ccc(-c2ccccc2)[nH]c1=O)N1CCCn2ncnc21 | 1.123%
40 | COC(CNC(=O)c1ccc(NC(C)=O)cc1)c1cccc(Cl)c1 (stereo not drawn) | -77.03%
41 | CCNc1cc2c(nn1)CCN(C(=O)Cc1ccc(C)s1)C2 | 107.9%
42 | Cc1ccc(CC(=O)N2CCCC(c3n[nH]c4nccnc34)C2)cc1 (stereo not drawn) | 102%
43 | O=C(C1CCCC1)N1CCCC2(CCN(c3cnccn3)CC2)C1.O=C(O)C(F)(F)F | -29.32%
44 | O=C(NC(Cc1ccsc1)c1nccs1)C1CC1 (stereo not drawn) | 111.3%

Row | Structure (SMILES) | Percent Effect
45 | COCCN1CCc2cc(C(=O)NC(C)C)c(NCC3CC3)nc2CC1.O=C(O)C(F)(F)F.O=C(O)C(F)(F)F | 103.7%
46 | CCn1c(CNC(=O)c2ccc(N(C)C)nc2)nc2ccccc21 | 8.635%
47 | COc1ccc(OC)c(-n2cnnc2CN)c1 | -14.69%
48 | CCS(=O)(=O)NCCNC(C)(C)c1nc(C)cs1 | -9.016%
49 | Cc1nn(C)c(C)c1C1CCCN1CCOc1cccc(C#N)c1 (stereo not drawn) | -3.583%
50 | Cc1ccc(C)c(OCc2nnc(SCC3CCCN(C)C3)o2)c1 (stereo not drawn) | -6.886%
51 | CN(C)CCCNc1ncnc2cccc(F)c12 | -15.41%
52 | CC(C)Oc1cc(N2CCC(C(N)=O)CC2)nc(N)n1 | 11.1%
53 | CC(NC(=O)NC1CCN(Cc2ccccc2)CC1)c1nncn1C (stereo not drawn) | -0.6608%
54 | CC(Cn1ccnc1)NS(=O)(=O)Cc1ccc(F)cc1 (stereo not drawn) | -3.68%
55 | CCSc1ccc(C(=O)N2CCCCC2C(=O)NC(C)(C)C)cn1 (stereo not drawn) | 116.3%
56 | Cc1cc2n(n1)CC(CNCc1ccnc(-n3ccnc3C)c1)CN2 (stereo not drawn) | -4.434%
57 | Cc1ccc(O)c(C(=O)N2CCCC(NC(=O)C(C)C)C2)c1 (stereo not drawn) | 85.08%
58 | COCc1cncc2c1CCN(C(=O)c1ccc(C)o1)C2 | -6.966%
59 | O=S(=O)(Nc1ccc(N2CCOCC2)cn1)c1cccc(F)c1 | 2.193%
60 | O=C(CS(=O)(=O)Cc1cc(Cl)c2c(c1)OCO2)N1CCCC1 | 112.9%
61 | COCCN1CCN(Cc2ccc(F)c(C)c2)[C@H]2CS(=O)(=O)C[C@H]21 | -0.5112%
62 | CS(=O)(=O)CCC(=O)N1C[C@@H]2CC[C@H](C1)N(Cc1ccccn1)C2=O | 13.71%
63 | Cc1cnc2n(c1=O)C(CC(=O)NCc1ccccc1Cl)CS2 (stereo not drawn) | 121.9%
64 | C[C@@H]1CN(S(=O)(=O)c2ccc(F)cc2Cl)C[C@]1(C)O | 2.252%
65 | CC[C@@]1(O)CCN(C(=O)c2ccc(OC(F)F)cc2)C[C@H]1O | -4.955%
66 | CC(c1nc(C2CC2)no1)N(C)Cc1cccc(F)c1 (stereo not drawn) | 12.3%

Row | Structure (SMILES) | Percent Effect
67 | O=C(O)C(F)(F)F.O=S(=O)(C1CC1)N1CCC2(CC1)CN(Cc1nccs1)CCO2 | 4.912%
68 | COCCCC1CCCCN1S(=O)(=O)c1cccc(C#N)c1 (stereo not drawn) | 99.73%
69 | CC(C)(NCc1cccc(C(N)=O)c1)c1ccc2c(c1)OCO2 | 2.76%
70 | CO[C@H]1CN(S(=O)(=O)c2cn(C)cn2)[C@@H]2CCCO[C@H]12 | -0.7123%
71 | CC(=O)NCc1nnc2n1CCN(c1ncnc3c1CCC3)CC2 | -4.362%
72 | COCCOc1ncccc1-c1noc([C@@H]2CCCN2C2CCC2)n1 | -10.03%
73 | CC(C)c1n[nH]c(C(=O)Nc2ccncc2)c1Br | -16.38%
74 | O=C(c1ccc(Oc2cccnc2)cc1)N1CCN(CCO)CC1 | 6.053%
75 | O=S(=O)(Cc1ccccc1CN1CCOCC(O)C1)c1ccccc1 (stereo not drawn) | -4.778%
76 | O=C(NCc1cccnc1)N1CCC2(CC(=O)N(c3ccsc3)C2)C1.O=C(O)C(F)(F)F (stereo not drawn) | 89.85%
77 | CC(C(=O)NCC1CCCCC1)S(=O)(=O)Cc1csc(-c2cccs2)n1 (stereo not drawn) | -22.28%
78 | CC(C)n1ncc2c1NC(=O)C(C#N)C21CCCCC1 (stereo not drawn) | 14.23%
79 | Cc1cccc2sc(NC(=O)CN3CCC(C)CC3)nc12 | -4.691%
80 | COCCCN(C)C1CCCN(Cc2noc(C)n2)C1 (stereo not drawn) | -3.028%
81 | N#CCCCOc1cccc(CN2CCCC2c2ccc[nH]2)c1 (stereo not drawn) | -9.513%
82 | CC(C)C(C)(CNC(=O)OC(C)(C)C)NC(=O)c1cnccn1 (stereo not drawn) | 1.478%
83 | Nc1cc(-c2c[nH]nc2C2CCCN2S(=O)(=O)c2ccccc2)ccn1 (stereo not drawn) | 96.1%
84 | CC(C)N1CCC2(C=C(C(=O)N(C)C)c3ccccc32)CC1.O=C(O)C(F)(F)F | -1.303%
85 | CN(CCCc1n[nH]c(N)c1C#N)C(=O)Nc1cc(Cl)cc(Cl)c1 | 9.984%
86 | N#Cc1nccnc1N1CCC(COCc2ccccc2)C1 (stereo not drawn) | -0.4127%
87 | CN(CCCc1cnn(C)c1)C(=O)Nc1cccc(C#N)c1 | -5.075%
88 | Cc1cc(CS(=O)(=O)C(C)c2ccc(F)cc2)on1 (stereo not drawn) | -4.028%

Row | Structure (SMILES) | Percent Effect
89 | O=C(NCc1cc2n(n1)CCCNC2)C1(c2ccccc2)CCCCC1 | 0.555%
90 | O=C(NCc1cccc(-n2cncn2)c1)NCC(C1CC1)C1CC1 | -15.59%
91 | Cc1nonc1C(=O)N1CCc2c(ncn2CCc2ccccc2)C1 | 7.043%
92 | Cc1nc(COCc2cnc3n2CCN(CC2CCC2)C3C)cs1.O=C(O)C(F)(F)F (stereo not drawn) | -9.854%
93 | Cc1cn2c(n1)C(CNCc1ccc(C)s1)CCC2 (stereo not drawn) | 5.575%
94 | CN1CCC(N(Cc2ccco2)S(=O)(=O)c2cc(Br)ccc2Br)CC1 | 17.1%
95 | COc1c(CNCc2ccccc2Cn2ccnc2)c(C)nn1C | 97.96%
96 | Cn1ncc2ccc(C3CCCN(Cc4ccsc4)C3)nc21 (stereo not drawn) | 178.8%
97 | O=C(c1ccc[nH]1)N1CCCC2(CCN(c3ccsc3)C2=O)C1 (stereo not drawn) | -3.1%
98 | COCCn1cnc2ccc(NC(=O)C(C)C)cc2c1=O | 110.7%
99 | CCOC1COC2(CCN(Cc3cccc(C)n3)CC2)C1.O=C(O)C(F)(F)F (stereo not drawn) | 109.8%
100 | COCc1ccc(CNc2cncc(-n3cccn3)n2)cc1 | 105.5%
101 | Cc1cc(C)c(CNC(=O)N(C)Cc2sccc2C)c(=O)[nH]1 | -0.6521%
102 | Cn1cc(C(=O)NC2CCN(C(=O)NCCSC(F)(F)F)CC2)cn1 | 19.88%
103 | COc1ccc(Cl)cc1NCCC(=O)NCCNc1cnccn1 | 93.92%
104 | CC(C)C(=O)NC1CCCN(C(=O)c2cc(Cl)ccc2O)C1 (stereo not drawn) | 122.5%
105 | Cc1cnc(C(=O)N2CCOCC2c2ccccc2)cn1 (stereo not drawn) | 87.18%
106 | CCc1oc(C(=O)N2CCC(N(CC)C(C)=O)C2)cc1CN(CC)CC (stereo not drawn) | 93.17%
107 | O=C(c1ccc(O)cn1)N1CCOC(c2ccc(Cl)c(Cl)c2)C1 (stereo not drawn) | -8.844%
108 | CC(C)c1nccn1C1CCCN(C(=O)c2ccc3c(c2)COC3)C1 (stereo not drawn) | -6.912%
